# Legend:
# Test in all cases: DAPPL (digital affinity profiling via proximity ligation, sequencing); 10 mM Tris-HCl pH 7.5, 50 mM NaCl, 1 mM DTT, 4% glycerol, room temperature, 30 min; GST-TFs on glutathione beads, 16-mer random dsDNA library, 0.1% formaldehyde crosslink after washing; high values mean tight binding
# [1] = molecular target: T1, FEV (Homo sapiens, UniProt Q99581 1-238); settings: protein: recombinant; tags: N-terminal GST; dsDNA, one strand shown
# T1 sequence: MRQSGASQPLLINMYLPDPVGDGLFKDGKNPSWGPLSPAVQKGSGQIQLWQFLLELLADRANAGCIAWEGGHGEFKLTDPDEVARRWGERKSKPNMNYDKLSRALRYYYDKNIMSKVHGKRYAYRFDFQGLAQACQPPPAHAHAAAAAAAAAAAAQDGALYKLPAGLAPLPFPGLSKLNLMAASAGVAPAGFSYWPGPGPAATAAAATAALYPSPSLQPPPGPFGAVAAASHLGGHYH
# Method in brief: (§1)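 Binding signal is each hexamer's read frequency for a factor divided by its frequency in the tag-only sample. The factors were GST-fused human transcription factors from yeast, captured on glutathione beads, DNA-barcoded and pooled with that sample. Pools were incubated with 200 nmole of a random double-stranded 16-mer DNA library in Tris/NaCl/DTT/glycerol buffer at room temperature for 30 min, then washed, crosslinked with 0.1% formaldehyde, proximity-ligated with BsaI/T4 ligase (1 h, 37 °C), PCR-amplified and sequenced on an Illumina NextSeq500.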
# [2] = molecular target: ETV5 (Homo sapiens, UniProt P41161 1-510); settings: protein: recombinant; tags: N-terminal GST; dsDNA, one strand shown
# Method in brief: as §1
# [3] = molecular target: HSF1 (Homo sapiens, UniProt Q00613 1-529); settings: protein: recombinant; tags: N-terminal GST; chain copies: 3; dsDNA, one strand shown
# Method in brief: as §1
# [4] = molecular target: T2, SPIC (Homo sapiens, UniProt Q8N5J4 1-248); settings: protein: recombinant; tags: N-terminal GST; dsDNA, one strand shown
# T2 sequence: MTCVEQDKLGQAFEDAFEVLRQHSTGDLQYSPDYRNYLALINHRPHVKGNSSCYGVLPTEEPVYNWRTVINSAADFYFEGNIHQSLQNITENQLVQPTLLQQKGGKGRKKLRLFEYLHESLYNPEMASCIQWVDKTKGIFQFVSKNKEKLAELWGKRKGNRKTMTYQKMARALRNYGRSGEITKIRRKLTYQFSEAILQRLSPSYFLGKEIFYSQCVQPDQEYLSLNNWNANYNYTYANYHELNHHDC
# Method in brief: as §1
# [5] = molecular target: ELF4 (Homo sapiens, UniProt Q99607 1-663); settings: protein: recombinant; tags: N-terminal GST; dsDNA, one strand shown
# Method in brief: as §1
# [6] = molecular target: T3, ELK4 (Homo sapiens, UniProt P28324-2 1-405); settings: protein: recombinant; tags: N-terminal GST; dsDNA, one strand shown
# T3 sequence: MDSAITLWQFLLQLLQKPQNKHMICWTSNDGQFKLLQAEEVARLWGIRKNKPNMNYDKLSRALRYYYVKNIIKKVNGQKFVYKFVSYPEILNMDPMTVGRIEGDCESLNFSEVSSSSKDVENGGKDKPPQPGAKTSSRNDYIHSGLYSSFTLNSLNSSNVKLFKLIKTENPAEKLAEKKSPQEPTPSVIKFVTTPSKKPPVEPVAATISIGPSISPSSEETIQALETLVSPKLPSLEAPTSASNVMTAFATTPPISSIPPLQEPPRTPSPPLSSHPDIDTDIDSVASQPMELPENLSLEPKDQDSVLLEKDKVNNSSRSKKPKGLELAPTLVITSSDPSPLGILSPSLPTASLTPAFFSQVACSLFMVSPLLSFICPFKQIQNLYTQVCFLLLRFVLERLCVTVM
# Method in brief: as §1
# [7] = molecular target: T4, ETV2 (Homo sapiens, UniProt O00321 1-342); settings: protein: recombinant; tags: N-terminal GST; dsDNA, one strand shown
# T4 sequence: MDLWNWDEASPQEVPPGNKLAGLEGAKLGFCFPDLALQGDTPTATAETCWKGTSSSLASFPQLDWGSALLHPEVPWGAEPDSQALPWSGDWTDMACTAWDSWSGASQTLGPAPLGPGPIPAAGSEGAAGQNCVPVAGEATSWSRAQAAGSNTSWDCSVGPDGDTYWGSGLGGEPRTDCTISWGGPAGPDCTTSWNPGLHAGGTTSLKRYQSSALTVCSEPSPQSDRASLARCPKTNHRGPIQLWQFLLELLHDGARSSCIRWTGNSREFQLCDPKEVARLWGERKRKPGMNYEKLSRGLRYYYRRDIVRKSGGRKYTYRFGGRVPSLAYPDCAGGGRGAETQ
# Method in brief: as §1
# [8] = molecular target: T5, ELF3 (Homo sapiens, UniProt P78545 1-371); settings: protein: recombinant; tags: N-terminal GST; dsDNA, one strand shown
# T5 sequence: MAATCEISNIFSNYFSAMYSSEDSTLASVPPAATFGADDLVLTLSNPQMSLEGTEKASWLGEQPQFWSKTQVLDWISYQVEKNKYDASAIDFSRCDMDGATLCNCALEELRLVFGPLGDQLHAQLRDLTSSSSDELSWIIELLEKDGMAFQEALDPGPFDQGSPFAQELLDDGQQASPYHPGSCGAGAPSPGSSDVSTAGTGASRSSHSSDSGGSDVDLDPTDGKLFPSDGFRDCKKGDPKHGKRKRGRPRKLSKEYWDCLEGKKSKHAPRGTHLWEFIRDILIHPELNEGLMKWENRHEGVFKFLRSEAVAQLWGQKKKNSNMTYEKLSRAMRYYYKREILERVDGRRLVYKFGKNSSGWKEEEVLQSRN
# Method in brief: as §1
# [9] = molecular target: CRX (Homo sapiens, UniProt O43186 1-299); settings: protein: recombinant; tags: N-terminal GST; dsDNA, one strand shown
# Method in brief: as §1
# [10] = molecular target: ETV1 (Homo sapiens, UniProt P50549 1-477); settings: protein: recombinant; tags: N-terminal GST; dsDNA, one strand shown
# Method in brief: as §1
# [11] = molecular target: T6, ERF (Homo sapiens, UniProt P50548 1-548); settings: protein: recombinant; tags: N-terminal GST; dsDNA, one strand shown
# T6 sequence: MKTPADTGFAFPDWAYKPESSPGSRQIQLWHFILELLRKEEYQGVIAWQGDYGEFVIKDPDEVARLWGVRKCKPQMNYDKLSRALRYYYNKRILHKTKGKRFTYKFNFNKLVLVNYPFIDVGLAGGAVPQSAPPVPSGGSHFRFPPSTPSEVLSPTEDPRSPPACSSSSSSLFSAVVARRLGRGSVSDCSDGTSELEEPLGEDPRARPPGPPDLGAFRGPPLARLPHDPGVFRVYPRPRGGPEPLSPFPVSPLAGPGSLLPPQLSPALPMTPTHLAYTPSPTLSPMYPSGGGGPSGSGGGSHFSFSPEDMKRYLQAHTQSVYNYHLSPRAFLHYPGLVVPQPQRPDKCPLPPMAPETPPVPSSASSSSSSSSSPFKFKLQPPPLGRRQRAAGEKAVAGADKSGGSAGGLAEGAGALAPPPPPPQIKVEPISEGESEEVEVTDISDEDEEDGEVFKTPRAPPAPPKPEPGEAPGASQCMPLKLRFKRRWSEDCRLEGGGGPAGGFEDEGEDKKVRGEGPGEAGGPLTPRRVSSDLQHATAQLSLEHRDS
# Method in brief: as §1
# [12] = molecular target: T7, ETV3L (Homo sapiens, UniProt Q6ZN32 1-361); settings: protein: recombinant; tags: N-terminal GST; dsDNA, one strand shown
# T7 sequence: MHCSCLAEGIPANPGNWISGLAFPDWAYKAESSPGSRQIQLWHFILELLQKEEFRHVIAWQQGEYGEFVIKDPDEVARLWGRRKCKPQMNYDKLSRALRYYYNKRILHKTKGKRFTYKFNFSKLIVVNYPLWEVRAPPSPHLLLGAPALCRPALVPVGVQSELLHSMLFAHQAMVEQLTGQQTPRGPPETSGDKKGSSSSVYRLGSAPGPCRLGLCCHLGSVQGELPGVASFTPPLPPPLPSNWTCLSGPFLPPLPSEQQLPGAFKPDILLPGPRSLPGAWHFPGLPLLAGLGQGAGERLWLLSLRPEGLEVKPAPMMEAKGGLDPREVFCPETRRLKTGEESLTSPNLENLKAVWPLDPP
# Method in brief: as §1
# [13] = molecular target: T8, ETS2 (Homo sapiens, UniProt P15036 1-469); settings: protein: recombinant; tags: N-terminal GST; dsDNA, one strand shown
# T8 sequence: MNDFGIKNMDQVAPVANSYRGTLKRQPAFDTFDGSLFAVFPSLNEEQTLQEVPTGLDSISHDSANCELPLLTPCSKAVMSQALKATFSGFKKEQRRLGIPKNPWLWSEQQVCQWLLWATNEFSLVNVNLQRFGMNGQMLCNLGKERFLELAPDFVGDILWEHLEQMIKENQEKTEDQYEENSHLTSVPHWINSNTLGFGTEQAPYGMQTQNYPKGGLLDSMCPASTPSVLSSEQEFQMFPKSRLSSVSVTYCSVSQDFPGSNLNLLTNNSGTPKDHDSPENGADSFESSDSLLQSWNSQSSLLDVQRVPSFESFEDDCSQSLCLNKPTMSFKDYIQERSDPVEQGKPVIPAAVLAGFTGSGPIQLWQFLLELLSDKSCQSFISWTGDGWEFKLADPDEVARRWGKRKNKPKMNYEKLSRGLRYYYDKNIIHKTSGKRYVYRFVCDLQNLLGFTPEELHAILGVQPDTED
# Method in brief: as §1
# [14] = molecular target: T9, SPDEF (Homo sapiens, UniProt O95238 1-335); settings: protein: recombinant; tags: N-terminal GST; dsDNA, one strand shown
# T9 sequence: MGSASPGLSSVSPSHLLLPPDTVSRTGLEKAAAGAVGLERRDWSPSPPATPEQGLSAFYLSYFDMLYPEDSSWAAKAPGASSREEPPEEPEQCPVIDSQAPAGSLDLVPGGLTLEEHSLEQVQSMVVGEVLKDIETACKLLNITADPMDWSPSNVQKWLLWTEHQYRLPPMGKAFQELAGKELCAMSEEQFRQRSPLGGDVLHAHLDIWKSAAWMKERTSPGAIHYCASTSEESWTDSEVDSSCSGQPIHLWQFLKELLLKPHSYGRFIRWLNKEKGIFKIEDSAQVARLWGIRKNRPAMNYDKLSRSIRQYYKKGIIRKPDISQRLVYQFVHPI
# Method in brief: as §1
# [15] = molecular target: T10, ETV7 (Homo sapiens, UniProt Q9Y603 1-341); settings: protein: recombinant; tags: N-terminal GST; dsDNA, one strand shown
# T10 sequence: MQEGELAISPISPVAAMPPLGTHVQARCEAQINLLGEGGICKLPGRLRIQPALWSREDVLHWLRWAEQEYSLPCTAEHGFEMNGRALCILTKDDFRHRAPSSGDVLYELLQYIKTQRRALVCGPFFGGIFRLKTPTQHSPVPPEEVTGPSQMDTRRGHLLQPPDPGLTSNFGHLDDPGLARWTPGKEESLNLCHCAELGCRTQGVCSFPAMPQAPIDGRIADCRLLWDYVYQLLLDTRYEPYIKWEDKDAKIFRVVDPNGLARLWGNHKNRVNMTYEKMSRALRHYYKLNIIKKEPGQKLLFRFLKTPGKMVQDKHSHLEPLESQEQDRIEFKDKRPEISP
# Method in brief: as §1
# [16] = molecular target: T11, ELF5 (Homo sapiens, UniProt Q9UKW6-2 1-255); settings: protein: recombinant; tags: N-terminal GST; dsDNA, one strand shown
# T11 sequence: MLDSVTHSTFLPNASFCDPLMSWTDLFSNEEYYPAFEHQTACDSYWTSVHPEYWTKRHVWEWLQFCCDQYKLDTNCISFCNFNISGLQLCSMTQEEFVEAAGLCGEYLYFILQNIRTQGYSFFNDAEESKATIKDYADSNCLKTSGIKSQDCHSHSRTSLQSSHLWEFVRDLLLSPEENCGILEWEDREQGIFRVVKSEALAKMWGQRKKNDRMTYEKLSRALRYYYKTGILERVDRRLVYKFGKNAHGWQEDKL
# Method in brief: as §1
# [17] = molecular target: T12, ETV3 (Homo sapiens, UniProt P41162-2 1-143); settings: protein: recombinant; tags: N-terminal GST; dsDNA, one strand shown
# T12 sequence: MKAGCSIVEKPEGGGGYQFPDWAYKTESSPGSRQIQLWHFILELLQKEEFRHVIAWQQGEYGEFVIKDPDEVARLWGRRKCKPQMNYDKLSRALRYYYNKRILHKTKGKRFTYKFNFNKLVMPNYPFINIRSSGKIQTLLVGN
# Method in brief: as §1
# [18] = molecular target: ETV6 (Homo sapiens, UniProt P41212 1-452); settings: protein: recombinant; tags: N-terminal GST; dsDNA, one strand shown
# Method in brief: as §1
# Sequence of ETV5 (P41161 whole entry): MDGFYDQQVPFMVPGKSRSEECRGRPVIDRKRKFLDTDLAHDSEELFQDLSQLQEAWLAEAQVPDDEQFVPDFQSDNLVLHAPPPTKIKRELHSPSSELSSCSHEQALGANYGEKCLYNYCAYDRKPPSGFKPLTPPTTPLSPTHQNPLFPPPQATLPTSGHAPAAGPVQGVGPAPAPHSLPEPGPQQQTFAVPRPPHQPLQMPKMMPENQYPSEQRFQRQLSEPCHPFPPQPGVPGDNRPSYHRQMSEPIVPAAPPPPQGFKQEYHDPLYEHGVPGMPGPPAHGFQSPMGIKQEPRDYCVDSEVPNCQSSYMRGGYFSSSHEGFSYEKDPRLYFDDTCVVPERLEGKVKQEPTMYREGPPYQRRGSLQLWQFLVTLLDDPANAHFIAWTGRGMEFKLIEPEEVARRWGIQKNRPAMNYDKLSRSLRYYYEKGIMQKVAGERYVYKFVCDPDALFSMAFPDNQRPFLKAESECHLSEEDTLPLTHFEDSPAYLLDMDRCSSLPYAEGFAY
# Sequence of ETV6 (P41212 whole entry): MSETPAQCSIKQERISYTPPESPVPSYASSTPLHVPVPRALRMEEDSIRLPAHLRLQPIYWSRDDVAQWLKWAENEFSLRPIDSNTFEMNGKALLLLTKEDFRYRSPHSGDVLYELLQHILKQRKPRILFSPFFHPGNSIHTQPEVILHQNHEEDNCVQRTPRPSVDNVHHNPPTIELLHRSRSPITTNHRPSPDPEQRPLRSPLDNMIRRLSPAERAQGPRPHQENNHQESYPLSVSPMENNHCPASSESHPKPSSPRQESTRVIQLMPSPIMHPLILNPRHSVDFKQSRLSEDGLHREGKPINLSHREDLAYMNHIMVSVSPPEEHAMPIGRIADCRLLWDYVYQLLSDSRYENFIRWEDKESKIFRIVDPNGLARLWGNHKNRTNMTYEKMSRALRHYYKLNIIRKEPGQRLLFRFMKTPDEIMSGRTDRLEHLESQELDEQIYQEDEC
# Sequence of ETV1 (P50549 whole entry): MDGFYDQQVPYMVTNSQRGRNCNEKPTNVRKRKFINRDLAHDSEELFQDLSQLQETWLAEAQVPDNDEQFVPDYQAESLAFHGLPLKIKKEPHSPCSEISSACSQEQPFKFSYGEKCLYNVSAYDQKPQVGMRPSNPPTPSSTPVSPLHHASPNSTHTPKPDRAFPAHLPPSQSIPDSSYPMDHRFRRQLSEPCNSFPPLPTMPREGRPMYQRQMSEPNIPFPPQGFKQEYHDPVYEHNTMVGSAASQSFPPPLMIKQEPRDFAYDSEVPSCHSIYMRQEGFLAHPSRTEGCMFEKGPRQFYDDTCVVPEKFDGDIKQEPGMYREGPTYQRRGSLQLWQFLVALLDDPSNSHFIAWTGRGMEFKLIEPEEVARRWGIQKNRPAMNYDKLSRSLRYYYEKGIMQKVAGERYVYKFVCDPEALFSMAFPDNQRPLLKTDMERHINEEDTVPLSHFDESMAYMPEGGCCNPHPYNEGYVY
# Sequence of CRX (O43186 whole entry): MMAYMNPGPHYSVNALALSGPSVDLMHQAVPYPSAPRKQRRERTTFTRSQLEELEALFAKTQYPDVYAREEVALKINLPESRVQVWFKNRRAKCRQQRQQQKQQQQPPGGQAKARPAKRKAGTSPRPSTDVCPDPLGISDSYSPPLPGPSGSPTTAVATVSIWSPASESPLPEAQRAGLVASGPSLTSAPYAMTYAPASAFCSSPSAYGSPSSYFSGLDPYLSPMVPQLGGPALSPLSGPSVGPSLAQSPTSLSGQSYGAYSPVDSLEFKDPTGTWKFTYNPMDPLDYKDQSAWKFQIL
# Sequence of ELF4 (Q99607 whole entry): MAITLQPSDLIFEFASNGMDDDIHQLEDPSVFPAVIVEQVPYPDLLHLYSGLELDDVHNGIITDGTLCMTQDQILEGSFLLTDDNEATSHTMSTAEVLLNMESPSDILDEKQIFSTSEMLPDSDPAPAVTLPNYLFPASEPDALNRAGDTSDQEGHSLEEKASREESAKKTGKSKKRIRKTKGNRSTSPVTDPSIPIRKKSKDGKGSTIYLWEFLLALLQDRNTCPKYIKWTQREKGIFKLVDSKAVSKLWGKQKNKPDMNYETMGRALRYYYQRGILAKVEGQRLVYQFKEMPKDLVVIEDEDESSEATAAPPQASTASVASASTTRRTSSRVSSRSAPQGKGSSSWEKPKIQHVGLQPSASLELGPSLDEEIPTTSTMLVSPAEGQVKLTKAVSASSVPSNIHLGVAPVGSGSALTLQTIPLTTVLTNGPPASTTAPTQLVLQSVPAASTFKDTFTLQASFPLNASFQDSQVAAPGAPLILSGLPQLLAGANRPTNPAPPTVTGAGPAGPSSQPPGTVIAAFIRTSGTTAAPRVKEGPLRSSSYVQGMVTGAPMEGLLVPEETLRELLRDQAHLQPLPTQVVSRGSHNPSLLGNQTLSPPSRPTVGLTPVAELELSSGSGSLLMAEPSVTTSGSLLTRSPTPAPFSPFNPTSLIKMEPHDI
# Sequence of HSF1 (Q00613 whole entry): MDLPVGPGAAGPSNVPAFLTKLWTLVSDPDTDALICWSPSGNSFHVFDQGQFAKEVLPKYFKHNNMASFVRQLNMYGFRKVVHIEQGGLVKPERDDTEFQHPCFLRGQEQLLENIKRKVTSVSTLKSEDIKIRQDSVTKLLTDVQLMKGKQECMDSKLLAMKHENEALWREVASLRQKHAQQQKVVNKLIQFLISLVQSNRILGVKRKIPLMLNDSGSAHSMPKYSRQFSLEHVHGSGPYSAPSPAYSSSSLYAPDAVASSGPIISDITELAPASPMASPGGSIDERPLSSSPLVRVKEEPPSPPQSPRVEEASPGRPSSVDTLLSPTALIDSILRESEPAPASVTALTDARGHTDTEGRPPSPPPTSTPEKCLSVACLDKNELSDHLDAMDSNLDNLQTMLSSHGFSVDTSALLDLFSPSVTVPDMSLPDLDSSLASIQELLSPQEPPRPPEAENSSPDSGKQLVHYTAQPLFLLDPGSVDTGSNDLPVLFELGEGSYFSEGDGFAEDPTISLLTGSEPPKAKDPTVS
sequence,measurement,setting,value
ACATTA,binding signal,[1],"1.16 fold enrichment (6-mer frequency, TF over GST control)"
same,binding signal,[2],"1.12 fold enrichment (6-mer frequency, TF over GST control)"
same,binding signal,[3],"1.2 fold enrichment (6-mer frequency, TF over GST control)"
same,binding signal,[4],"1.23 fold enrichment (6-mer frequency, TF over GST control)"
same,binding signal,[5],"1.2 fold enrichment (6-mer frequency, TF over GST control)"
same,binding signal,[6],"1.18 fold enrichment (6-mer frequency, TF over GST control)"
same,binding signal,[7],"1.25 fold enrichment (6-mer frequency, TF over GST control)"
same,binding signal,[8],"1.14 fold enrichment (6-mer frequency, TF over GST control)"
same,binding signal,[9],"1.38 fold enrichment (6-mer frequency, TF over GST control)"
same,binding signal,[10],"1.29 fold enrichment (6-mer frequency, TF over GST control)"
same,binding signal,[11],"1.21 fold enrichment (6-mer frequency, TF over GST control)"
same,binding signal,[12],"1.15 fold enrichment (6-mer frequency, TF over GST control)"
same,binding signal,[13],"1.19 fold enrichment (6-mer frequency, TF over GST control)"
same,binding signal,[14],"1.12 fold enrichment (6-mer frequency, TF over GST control)"
same,binding signal,[15],"1.15 fold enrichment (6-mer frequency, TF over GST control)"
same,binding signal,[16],"1.1 fold enrichment (6-mer frequency, TF over GST control)"
same,binding signal,[17],"1.15 fold enrichment (6-mer frequency, TF over GST control)"
same,binding signal,[18],"1.16 fold enrichment (6-mer frequency, TF over GST control)"

# Source: PMC7862700, “An all-to-all approach to the identification of sequence-specific readers for epigenetic DNA modifications on cytosine”
